The record followed here is PubChem BioAssay.

The structures appear in SMILES notation. “And” between values parts separate entries of the source, which are not always exact repeats. Equal values may be shown once. For part of these data: Measured potencies and affinities stand elsewhere. The source made the active and inactive calls.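 The calls were made as follows, unless noted: active = compounds whose cell count with miR-34 switched on is under 0.7 times the count with it off; inactive = the rest.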

A short description of assay [1]: blockers of polyQ-driven CASP3 activation – cell-based (AID 1583). The conditions noted are these: polyglutamine-induced caspase-3 activation, cell assay; stronger effect = higher value;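 tested at 10 µM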.
Assay [2] is described as follows: yeast 75Q aggregation reduction – 75Q-TubU reporter (AID 1593). The conditions noted are these: Yeast 75Q polyglutamine aggregation reporter.
Assay [3] is described as follows: restoration of touch response, mutant HTT neurons – whole organism, C. elegans mechanosensory neurons, N-terminal huntingtin (AID 1599). To be noted: C. elegans polyQ-huntingtin mechanosensory neurons, stronger effect = higher value.
Assay [4] is described as follows: blockers of cytochrome c efflux from mitochondria – biochemical, purified mitochondria (AID 1603).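 Also: mouse liver mitochondria challenged with calcium chloride; signal normalized to the plate average as 100%.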 To be noted: stronger effect = lower value.
Assay [5] is described as follows: polyglutamine aggregate formation blockers (AID 1604). The conditions noted are these: polyglutamine-induced protein aggregation inhibition assay; stronger effect = higher value; tested at 2.5 µM.
Assay [6] is described as follows: glutamate transport activators, MN-1 cells, MN-1 cell line (AID 1612).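 Also: tested at 1 µM final; 0% = mean of DMSO vehicle wells on each plate; positive means more glutamate uptake than control and negative means less.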 The conditions noted are these: MN-1 motor neuron cells, stronger effect = higher value.
Assay [7] in a line: GFP-Q80 aggregate reduction, neuronal-like cells, cell-based, NGF-treated PC12, GFPQ80 (AID 1614).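 Also: lower means fewer inclusions and 0 means no inclusions at all.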 The conditions noted are these: PC12 NGF-treated GFP-polyQ80 inclusion reduction.
Assay [8] is described as follows: 75Q-TubH aggregate inhibition, S. cerevisiae, yeast (AID 1616). To be noted: S. cerevisiae 75Q-TubH polyglutamine aggregation suppression; stronger effect = higher value.
Assay [9] is described as follows: compounds altering circadian rhythm period length – cell-based, LOPAC library, luminescence reporter (AID 2774; call rule not given here;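 also: values are relative to mean of DMSO wells on each plate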). To be noted: circadian reporter cells, at 7 µM, actives lie on both sides.
The nature of assay [10]: P. berghei load reduction in hepatocytes – cell-based, HepG2, luciferase luminescence, HepG2 viability, primary screen (AID 624349; in the data active = parasite load remaining mostly below about 12%, no sharp cut-off; inactive = mostly above about 10%;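 also: 100% = mean of DMSO negative control wells on the same plate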). To be noted: P. berghei liver stage in HepG2, luciferase luminescence, concentration not given here; parasite load remaining: stronger effect = lower value; viability: measured here: HepG2 viability without parasites.
The subject of assay [11] is Hepatitis C virus NS3 helicase. Kind of assay: blockers of NS3h binding to ssDNA – biochemical, fluorescence polarization, LOPAC1280 library, primary screen (AID 687035; in the data active = inhibition above about 37%). To be noted: Purified HCV NS3 helicase, Cy5-dT15 ssDNA binding fluorescence polarization; stronger effect = higher value; concentration not given here. For orientation: Fluorescence polarisation rises when a labelled molecule tumbles more slowly, as on binding a larger partner.

For assay [12], the target named is 6-phosphogluconate dehydrogenase, decarboxylating (Homo sapiens) (UniProt P52209). Kind of assay: inhibition of human phosphogluconate dehydrogenase – biochemical, recombinant enzyme, NADPH absorbance, primary screen (AID 1159550;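 active = at least 20% inhibition of 6-phosphogluconate dehydrogenase activity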). The conditions noted are these: recombinant 6PGD, NADPH absorbance 341 nm; at 10 µM; stronger effect = higher value.
Assay [13] in a line: EMT-state selective cytotoxicity in co-culture – imaging, PC-3E GFP, TEM4-18 mCherry, primary screen (AID 1345086;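 active = compounds killing one labelled cell type while sparing the other, by normalised counts and ratio limits, not self-fluorescent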;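 as to all read-outs here: cells exposed to compound for 72 h before imaging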;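 as to red/green cell ratio (normalised): normalised mesenchymal count divided by normalised epithelial count so high means epithelial killing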). The conditions noted are these: PC-3E GFP / TEM4-18 mCherry co-culture, imaging cell counts, at 1 µM; for red/green cell ratio (normalised): actives lie on both sides, counts scaled to control wells, 1 = unselective.
A short description of assay [14]: viability loss with induced miR-34 in A549 – imaging, A549 dox-inducible miR-34, nuclei and caspase counts, primary screen (AID 1347080). The conditions noted are these: A549 miR-34 inducible, Hoechst nuclei count, 48 h.
Assay [15] in a line: blockers of cellular phospholipid synthesis – cell-based, LOPAC library, screen 4, primary screen (AID 1347384; call rule not given here). To be noted: animal cells, phospholipid biosynthesis inhibition screen; at 10 µM.
A short description of assay [16]: MELAS cybrid and Rieske KO viability enhancers – cell-based, MELAS cybrids, Rieske KO mouse fibroblasts, CellTiter-Glo, primary screen (AID 1508586;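 active = mean z-score across replicates of 1.96 or higher in either the MELAS or the Rieske mutant cell line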;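 also: z relative to plate mean and SD of compound and empty wells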). The conditions noted are these: low glucose.
The target of assay [17] is Mitogen-activated protein kinase 7 (Homo sapiens) (UniProt Q13164). Kind of assay: Gal4-ERK5 driven luciferase induction – cell-based, HTS, primary screen (AID 1508626;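 active = luciferase signal above three times the same-plate solvent-only control wells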;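 also: luciferase driven by Gal4-ERK5 fusion binding five Gal4 sites before minimal TATA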). To be noted: HeLa Gal4-ERK5 transactivation, 18 h, at 5 µM, stronger effect = higher value.
Assay [18] can be described thus: galactose survival enhancers in mitochondrial complex I cybrids – cell-based, galactose medium, ATP luminescence, primary screen (AID 1645843;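 active = z-score of at least 1.8 in each of two replicates, scored against plate mean and spread of sample wells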;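 also: positive z means more ATP and so rescue of galactose-driven cybrid death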). The conditions noted are these: complex I mutant cybrid cells, 72 h, stronger effect = higher value.
For assay [19], the target named is NAD(+) hydrolase SARM1 (Homo sapiens) (UniProt Q6SZW1). Kind of assay: blocking NAD cleavage by SARM1 SAM-TIR – cell lysate, NAD-Glo luminescence (AID 1508614;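 active = compound whose remaining NAD level is above about 45 nM, limit read from the data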;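 also: higher remaining NAD means stronger inhibition of SARM1 NADase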). To be noted: SAM-TIR HEK293T lysate NADase, at 1 µM, stronger effect = higher value.
The mark [20] stands for this setting: measured here: epithelial PC-3E GFP cell survival.
Where [21] appears, read: measured here: mesenchymal TEM4-18 mCherry cell survival.
The mark [22] stands for this setting: stronger effect = lower value, cell number ratio, induced over uninduced.
The mark [23] stands for this setting: measured here: relative caspase fold change +Dox/-Dox.
[24] abbreviates: measured here: total cells with miR-34 induction, stronger effect = lower value.
[25] abbreviates: measured here: total cells without miR-34 induction.
The mark [26] stands for this setting: MELAS cybrid survival, CellTiter-Glo 48 h, stronger effect = higher value.
[27] abbreviates: Rieske KO mouse fibroblast survival, CellTiter-Glo 72 h.

Chain of 6-phosphogluconate dehydrogenase, decarboxylating (Homo sapiens) (P52209 whole entry, looked up): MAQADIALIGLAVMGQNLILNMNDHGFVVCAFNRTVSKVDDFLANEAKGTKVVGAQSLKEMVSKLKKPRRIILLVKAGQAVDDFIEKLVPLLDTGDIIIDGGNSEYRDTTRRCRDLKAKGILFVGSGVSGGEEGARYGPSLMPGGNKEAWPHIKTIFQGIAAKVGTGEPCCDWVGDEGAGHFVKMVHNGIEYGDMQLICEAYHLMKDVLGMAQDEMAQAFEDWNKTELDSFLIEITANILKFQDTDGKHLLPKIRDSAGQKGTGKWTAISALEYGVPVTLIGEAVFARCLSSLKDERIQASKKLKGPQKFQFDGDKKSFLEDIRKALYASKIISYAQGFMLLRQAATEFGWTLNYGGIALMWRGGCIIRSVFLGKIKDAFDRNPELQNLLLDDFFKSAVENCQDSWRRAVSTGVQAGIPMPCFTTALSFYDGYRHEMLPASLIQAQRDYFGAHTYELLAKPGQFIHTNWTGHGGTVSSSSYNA
Chain of Mitogen-activated protein kinase 7 (Homo sapiens) (Q13164 whole entry, looked up, the tested form may be a part): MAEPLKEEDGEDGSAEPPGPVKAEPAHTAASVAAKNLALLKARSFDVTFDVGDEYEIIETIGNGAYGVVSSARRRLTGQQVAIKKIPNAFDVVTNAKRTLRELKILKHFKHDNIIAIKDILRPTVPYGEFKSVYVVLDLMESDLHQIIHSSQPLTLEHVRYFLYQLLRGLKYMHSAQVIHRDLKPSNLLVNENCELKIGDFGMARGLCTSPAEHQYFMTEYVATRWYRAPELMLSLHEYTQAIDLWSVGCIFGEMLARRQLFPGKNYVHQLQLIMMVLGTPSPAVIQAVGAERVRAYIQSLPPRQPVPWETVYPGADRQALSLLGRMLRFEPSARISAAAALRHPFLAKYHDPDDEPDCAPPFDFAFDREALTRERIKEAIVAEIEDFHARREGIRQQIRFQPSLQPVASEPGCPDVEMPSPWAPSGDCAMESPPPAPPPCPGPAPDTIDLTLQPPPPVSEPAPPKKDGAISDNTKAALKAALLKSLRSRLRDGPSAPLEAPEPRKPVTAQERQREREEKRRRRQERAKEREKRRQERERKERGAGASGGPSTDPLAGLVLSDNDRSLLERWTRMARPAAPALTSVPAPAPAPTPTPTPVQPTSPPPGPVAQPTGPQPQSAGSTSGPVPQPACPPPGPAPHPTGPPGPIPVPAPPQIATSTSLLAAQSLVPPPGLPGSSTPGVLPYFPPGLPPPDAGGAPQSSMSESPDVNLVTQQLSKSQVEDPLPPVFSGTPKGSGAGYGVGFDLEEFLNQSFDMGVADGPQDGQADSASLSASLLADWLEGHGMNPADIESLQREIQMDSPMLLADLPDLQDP
Chain of NAD(+) hydrolase SARM1 (Homo sapiens) (Q6SZW1 whole entry, looked up): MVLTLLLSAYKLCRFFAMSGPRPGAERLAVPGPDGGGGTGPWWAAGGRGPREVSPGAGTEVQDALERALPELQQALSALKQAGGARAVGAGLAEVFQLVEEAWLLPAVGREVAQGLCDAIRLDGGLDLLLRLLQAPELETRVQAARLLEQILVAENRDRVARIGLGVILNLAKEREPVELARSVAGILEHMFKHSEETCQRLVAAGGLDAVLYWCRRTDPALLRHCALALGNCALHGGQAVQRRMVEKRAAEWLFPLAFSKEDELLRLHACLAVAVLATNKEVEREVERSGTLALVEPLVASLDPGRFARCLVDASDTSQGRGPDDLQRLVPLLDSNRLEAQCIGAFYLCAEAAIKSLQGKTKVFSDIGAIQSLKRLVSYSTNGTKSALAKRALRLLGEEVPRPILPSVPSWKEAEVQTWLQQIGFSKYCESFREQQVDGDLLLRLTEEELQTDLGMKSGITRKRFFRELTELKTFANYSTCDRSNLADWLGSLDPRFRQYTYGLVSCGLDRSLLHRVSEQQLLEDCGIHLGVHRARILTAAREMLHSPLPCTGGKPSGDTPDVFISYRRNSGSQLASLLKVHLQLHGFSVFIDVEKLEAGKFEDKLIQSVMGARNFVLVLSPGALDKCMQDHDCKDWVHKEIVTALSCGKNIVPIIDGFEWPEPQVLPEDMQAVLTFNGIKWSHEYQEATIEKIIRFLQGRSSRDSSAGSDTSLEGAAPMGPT

A word on the inhibition: it is the drop in the measured response relative to a control, in per cent. Usually viability stands for a read-out of living cells in per cent, often relative to untreated cells. On to `O=c1c(O)c(-c2ccc(O)cc2O)oc2cc(O)cc(O)c12`, for which the inhibition is -17.6% in assay [1], -4% (inactive) in assay [11] and -23.3% (inactive) in assay [12]. The compound further returned a score in assay [2] of 1.66. The compound further came in with a rescue above control in assay [3] of -6.82. In addition, the cytochrome c release ratio in assay [4] was 0.57. Further, the inhibition of aggregation in assay [5] came to 49%. Moreover, the glutamate uptake change in [6] is -11.3%. For the same compound, in assay [7], the inclusion score is 2. In [8], the aggregation suppression score is 0.872. The period change in assay [9] is 0.015 h (inactive). Also, the parasite load remaining in assay [10] is 81.2% (inactive). The compound also displayed a viability in assay [10] of 66.9%. Moreover, the red/green cell ratio (normalised) in assay [13] is 0.97 (inactive). Besides, the normalised cell number in assay [13] (setting [20]) was 1.01; in [13] (setting [21]), 0.98. In addition, the fold change is 1.04 (inactive) and 0.943 (inactive) in assay [14] (setting [22]); 0.926 and 0.734 in [14] (setting [23]). In addition, the cell count in assay [14] (setting [24]) was 11400 and 9750; in assay [14] (setting [25]) it was 11000 and 10300. The outcome in assay [15] was inactive. In addition, the figures for the z-score in [16] (setting [26]), in assay [16] (setting [27]) and in assay [18] were -0.297 (inactive), 0.729 and 0.495 (inactive), respectively. Further, in assay [17], the luciferase signal is 32 AU (inactive).

On to `Nc1ccc(S(=O)(=O)Nc2ncccn2)cc1`, for which the inhibition in assay [1] was -24.3%; in assay [12], 5.23% (inactive). In addition, the score in assay [2] worked out at 0.99. This compound also yielded a rescue above control in assay [3] of -2.17. Besides, in assay [4], the cytochrome c release ratio is 1.47. Besides, the inhibition of aggregation in assay [5] worked out at 53.9%. The glutamate uptake change in assay [6] is -2.67%. The compound also gave an inclusion score in assay [7] of 2. For the same compound, the aggregation suppression score in [8] turned out to be 0.995. Besides, the red/green cell ratio (normalised) in [13] is 1.41 (inactive). For the same compound, the normalised cell number in assay [13] (setting [20]) stood at 0.84; in [13] (setting [21]), 1.19. For the same compound, the z-score in [16] (setting [26]) was -0.222 (inactive) and 0.26 (inactive) and -0.566 (inactive); in assay [16] (setting [27]), 0.689 and 0.071 and -1.27; in assay [18], -0.065 (inactive). In addition, in [19], the remaining NAD is 10 nM (inactive). In addition, in assay [17], the luciferase signal was 40 AU (inactive).

For `COc1cc2c(cc1OC)[C@@H]1C(=O)c3ccc4c(c3O[C@@H]1CO2)C=CC(C)(C)O4`, the inhibition in assay [12] is -0.416% (inactive). The red/green cell ratio (normalised) in [13] is 0.71 (inactive). Moreover, the normalised cell number in assay [13] (setting [20]) was 0.9; in [13] (setting [21]) it was 0.64. For the same compound, the luciferase signal in [17] was 44 AU (inactive).

Regarding `COc1ccc(-c2coc3cc(O)cc(O)c3c2=O)cc1`, the inhibition in assay [1] is -2.46%; in assay [12], 17.9% (inactive). The score in assay [2] is 1.27. The compound further came in with a rescue above control in assay [3] of 4. The cytochrome c release ratio in [4] worked out at 2.73. Further, the inhibition of aggregation in [5] was 22.4%. Further, the glutamate uptake change in assay [6] came to 10.2%. Besides, the aggregation suppression score in assay [8] was found to be 1.01. In addition, the red/green cell ratio (normalised) in [13] was 0.99 (inactive). The normalised cell number is 1.32 in [13] (setting [20]) and 1.3 in [13] (setting [21]). The fold change in [14] (setting [22]) is 0.896 (inactive); in assay [14] (setting [23]), 0.917. Also, the cell count in assay [14] (setting [24]) was found to be 7900; in [14] (setting [25]) it was 8810. Moreover, the z-score was -0.162 (inactive) in assay [16] (setting [26]) and -1.4 in assay [16] (setting [27]). Further, in assay [17], the luciferase signal was 16 AU (inactive).

`O=C(O)/C=C/c1ccc(O)c(O)c1`: in assay [9], the period change is 0.055 h (inactive). The inhibition in assay [11] was 0% (inactive); in assay [12], 7.04% (inactive). In [13], the red/green cell ratio (normalised) was 1.06 (inactive). Also, the normalised cell number was determined as 1 in [13] (setting [20]) and 1.06 in assay [13] (setting [21]). Besides, the fold change in assay [14] (setting [22]) was 0.967 (inactive) and 0.99 (inactive); in [14] (setting [23]) it was 2.48 and 1.11. Also, the cell count in [14] (setting [24]) was 10100 and 5830; in assay [14] (setting [25]), 10400 and 5890. Moreover, the call in [15] was inactive. In addition, the luciferase signal in assay [17] is 32 AU (inactive). Besides, in [18], the z-score was -0.81 (inactive).
